Test results as given in PubChem BioAssay AID602274 (Sanford-Burnham Center for Chemical Genomics, 2012).
The campaign covered roughly 360,000 compounds. About 160 (0.044%) were called active. No stated cut-off is given here; in the data, active means survival enhancement above about 18%; inactive means the rest. The list comes from a sample in which actives are over-represented; it also holds similar structures and randomly drawn compounds.

Experiment: compounds raising survival of dissociated human iPSCs – cell-based, ATPlite luminescence, primary screen (AID 602274);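 further: cells exposed to compounds for 16 hours before the ATP read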
Conditions: hiPSC single-cell survival, at 20 µM, stronger effect = higher value, 100% = ROCK inhibitor wells, 0% = DMSO
For `OC[C@@H]1CN(Cc2ccc(Cl)cc2)C[C@H](n2cnc3c(NCc4ccncc4)ncnc32)O1`, the survival enhancement was 0.8% (inactive).
With `C[C@H](NC(=O)C1CC(=O)N(c2ccc3c(c2)OCCO3)C1)C(=O)N1CCC(C(=O)O)CC1` (stereo partly specified) the survival enhancement was -0.4% (inactive).
For `OCCC1CN(Cc2ccc3nsnc3c2)CCN1C1CCCC1` (stereo unspecified), the survival enhancement was 1.5% (inactive).
With `Cc1cccc(C(=O)Nc2ccccc2C(=O)NCc2cccnc2)c1` the survival enhancement was 7.7% (inactive).
For `CC(=O)NNC1=Nc2ccccc2N(C)C(C)C1` (stereo unspecified), the survival enhancement was -0.5% (inactive).
For `CC(C)CCN1CCN(C/C=C/c2ccco2)CC1CCO` (stereo unspecified), the survival enhancement was -0.4% (inactive).
In the case of `C=CCn1nc(-c2ccccc2)c2c(C)onc2c1=O`, the survival enhancement is reported as 0.6% (inactive).
With `O=C(Nc1ccncc1)c1ccccc1[N+](=O)[O-]` the survival enhancement was 28.4% (active).
In the case of `COc1ccccc1P(=O)(c1ccccc1)c1ccccc1NC(C)=O` (stereo unspecified), the survival enhancement is reported as -0.7% (inactive).
With `O=C(O)c1ccc(-n2cccc2)cc1O` the survival enhancement was -3.7% (inactive).
With `CC(=O)c1cnn(-c2cc(Oc3ccc(F)cc3)ncn2)c1C` the survival enhancement was 2.8% (inactive).
With `CCN(CC)C(=O)Oc1ccc(OC(=O)N(CC)CC)cc1` the survival enhancement was -2.3% (inactive).
With `CCn1c(=S)sc2c(=O)n(CC(=O)Nc3cccc(Br)c3)c(C)nc21` the survival enhancement was -0.2% (inactive).
With `C/C(=N\NS(=O)(=O)c1ccccc1)c1c(O)cc(C)oc1=O` the survival enhancement was -0.4% (inactive).
With `CN(Cc1ccc(C(F)(F)F)cc1)C(=O)[C@H]1O[C@@H](n2cnc3c(N)ncnc32)[C@H](O)[C@@H]1O` the survival enhancement was 20.3% (active).
For `CN1C(=O)[C@H]2[C@@H](C3CC3)N3C(=O)CN(Cc4ccccc4)C(=O)[C@@]3(C)[C@H]2C1=O`, the survival enhancement was -2.2% (inactive).
For `Cn1cc(CN2CCCC(CO)C2)c(-c2ccc(Oc3ccccc3)cc2)n1` (stereo unspecified), the survival enhancement was 4.5% (inactive).
In the case of `O=C(NCc1nnc(SCC(=O)N2CCCc3ccccc32)o1)c1ccccc1F`, the survival enhancement is reported as 0.9% (inactive).
With `Nc1ncnc2c1ncn2[C@@H]1O[C@H](C(=O)NCC(F)(F)F)[C@@H](O)[C@H]1O` the survival enhancement was 1.8% (inactive).
In the case of `O=C(N/N=C1\CCSC1)c1cc(Cl)ccc1O`, the survival enhancement is reported as 1.9% (inactive).
For `O=C(CS(=O)(=O)c1cn(Cc2ccc(Cl)cc2)c2ccccc12)N1CCOCC1`, the survival enhancement was 0.6% (inactive).
In the case of `Nc1[nH]c(=S)nc2nc(-c3ccccc3)c(-c3ccccc3)nc12`, the survival enhancement is reported as -2% (inactive).
In the case of `CN(Cc1ccc(F)cc1)C(=O)COc1ccc2ccccc2c1`, the survival enhancement is reported as -0.4% (inactive).
In the case of `CCNC(=O)c1c(O)c2cccc3c2n(c1=O)CC3`, the survival enhancement is reported as 8.3% (inactive).
In the case of `COc1ccc(-n2nnnc2SCc2nc(N)nc(N3CCOCC3)n2)cc1`, the survival enhancement is reported as -2.1% (inactive).
With `CCCOC(=O)CC1C(=O)NCCN1Cc1ccc(F)cc1` (stereo unspecified) the survival enhancement was 0.4% (inactive).
